# Measurements from the supplement of paper PMC10127200.
# Counter-ions that a name gives are not always drawn.
# Experiments:
# Experiment in all cases: Euclidean distance of Cell Painting phenotypic profile (signed KS, 77 features) to DMSO centroid (dimensionless distance); 5 or 10 uM (library dependent); higher = stronger phenotypic change vs DMSO (phenoactivity)
# Conditions in all cases: 48 h
# 786-O = system: 786-O
# Summary of the method: (§1)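 Phenoactivity is computed as Euclidean distance to the median vehicle profile. The profiles, drawn from 77 Harmony features scored as signed Kolmogorov-Smirnov statistics versus same-plate vehicle wells, were corrected for plate position, correlation-weighted and replicate-averaged at the top dose. Stained cells were imaged confocally at 20X (9 fields/well) after 48 h with library compounds at 10 or 5 uM, 0.1% DMSO final, in five cancer lines and a healthy fibroblast line.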
# A549 = system: A549
# Summary of the method: as §1
# DU145 = system: DU145
# Summary of the method: as §1
# FB = system: FB
# Summary of the method: as §1
# HEPG2 = system: HEPG2
# Summary of the method: as §1
# OVCAR4 = system: OVCAR4
# Summary of the method: as §1
Compound,Euclidean distance (786-O),Euclidean distance (A549),Euclidean distance (DU145),Euclidean distance (FB),Euclidean distance (HEPG2),Euclidean distance (OVCAR4)
CO/N=C(\C(=O)N[C@@H]1C(=O)N2C(C(=O)[O-])=C(C[N+]3(C)CCCC3)CS[C@H]12)c1csc(N)n1 [Cefepime Dihydrochloride Monohydrate],1.34,0.501,0.945,1.1,0.514,0.878
CCn1cc(C(=O)O)c(=O)c2cc(F)c(N3CCNC(C)C3)c(F)c21 (stereo not given) [Lomefloxacin HCl],0.907,0.839,0.681,0.822,0.796,0.657
CO[C@@H]1[C@H](OC(=O)/C=C/C=C/C=C/C=C/C(=O)O)CC[C@]2(CO2)[C@H]1[C@@]1(C)O[C@@H]1CC=C(C)C [Fumagillin],2.75,2.91,4.57,2.95,1.89,3.29
CO/N=C(\C(=O)N[C@@H]1C(=O)N2C(C(=O)O)=C(COC(C)=O)CS[C@H]12)c1csc(N)n1 [Cefotaxime sodium],1.09,0.485,0.877,0.644,0.409,0.706
COCC[n+]1c2c(n(Cc3cnccn3)c1C)C(=O)c1ccccc1C2=O [YM155 (Sepantronium Bromide)],5.76,5.14,7.03,5.89,3.26,5.47
CCCc1nc(C)c2c(=O)nc(-c3cc(S(=O)(=O)N4CCN(CC)CC4)ccc3OCC)[nH]n12 [Vardenafil HCl Trihydrate],1.18,0.732,1.26,1.02,0.77,0.83
C[C@H](NC(=O)CCC(F)(F)F)C(=O)N[C@@H]1C(=O)N(CCO)c2ncccc2-c2ccccc21,0.859,0.929,1.3,0.741,0.66,1.09
NC(=O)c1ccccc1O [Salicylamide],1.39,1.58,1.56,1.4,0.71,2.3
CC(C)NC[C@H](O)COc1ccc(CCOCC2CC2)cc1 [Levobetaxolol HCl],1.03,0.954,0.622,0.99,0.412,0.877
CCC(NC(C)C)C(O)c1ccc(O)c2[nH]c(=O)ccc12 (stereo not given) [Procaterol HCl],1.23,1.55,0.791,0.891,2.17,1.67
CC(C)[C@@H](C)/C=C/[C@@H](C)[C@H]1CC[C@H]2C3=CC=C4C[C@@H](O)CC[C@]4(C)[C@H]3CC[C@]12C [Ergosterol],1.2,1.36,1.1,0.707,0.946,1.17
Nc1ccn([C@@H]2CS[C@H](CO)O2)c(=O)n1 [Lamivudine],0.725,0.508,0.589,1,1.07,0.623
CNC(=O)[C@@H](NC(=O)[C@H](CC(C)C)[C@H](O)C(=O)NO)C(C)(C)C [Marimastat (BB-2516)],1.09,2.02,1.14,1.06,0.866,1.4
O=C(COc1cccc2c(=O)[nH]ccc12)c1ccccc1,1.49,1.09,0.747,0.832,0.68,0.6
COc1cc(C2Oc3cc([C@H]4Oc5cc(O)cc(O)c5C(=O)[C@@H]4O)ccc3OC2CO)ccc1O (stereo not given in full) [Silibinin],0.696,1.28,0.646,0.713,0.547,0.847
